Measured values from ChEMBL document CHEMBL3988442, “University of Dundee, Small-Polar-MMV Screening Library” (2021).

target: AMP-activated protein kinase, AMPK (Homo sapiens) (UniProt P54646+O43741+P54619+Q9UGJ0+Q9Y478+Q13131+Q9UGI9); test: AMP-dependent Kinase enzyme assay. An in vitro enzyme assay that detects ADP turnover that is directly proportional to AMPK activity. This uses naive AMPK that is activated during the assay with MK-8722; format: functional; set-up: scale not given: direction of the effect not stated beside the values; settings: 30 µM

Row | Compound | Percent Effect [%]
1 | COc1coc(CN2CCCC3(CCC(=O)N(CC4CC4)C3)C2)cc1=O (stereo not given) | 8.74
2 | Cc1cc(C)n(C2CN(c3nc(N)nc4c3CCCC4)C2)n1 | -1.57
3 | CCC(=O)Nc1ccc(F)cc1OC | -10.1
4 | CCc1noc(C(C)N2CCN(Cc3noc(C4CC4)n3)CC2)n1 (stereo not given) | 0.498
5 | Cc1nc(NC(=O)C(C)N(C)Cc2cccc(C#N)c2)sc1C (stereo not given) | 7.53
6 | CCc1cnc(N2CCCC(CCC(N)=O)C2)nc1 (stereo not given) | -6.19
7 | CC(C)OCCS(=O)(=O)N1CCN(Cc2cccn2C)CC1 | -4.58
8 | CC(C(N)=O)N1CCN(c2ncc(Br)cn2)CC1 (stereo not given) | -3.12
9 | CN(CC1CCCCO1)c1nc2c(cc1C(N)=O)CCC2 (stereo not given) | -5.23
10 | O=C(c1nnn(-c2ccccc2)n1)N(CCO)CCO | 0.534
11 | O=C(c1cnc2c(c1)CCC2)N1CCCC(CO)(CC2CC2)C1 (stereo not given) | 3.82
12 | COC(=O)NCC(=O)N1CCCn2nc(CN3CC[C@H](F)C3)cc2C1 | 5.46
13 | O=C(Nc1cccc(N2CCOCC2)c1)N[C@H](CO)c1ccccc1 | 6.04
14 | CN1CCc2nc(C3CCCN(S(=O)(=O)c4ccccc4)C3)ncc2C1 (stereo not given) | 6.25
15 | CC(C)c1nc(CC(=O)Nc2cnccc2O)cs1 | -1.17
16 | Cc1cc(CN2CCC(C3CCN(CCc4ccccc4)CC3)C2)[nH]n1 (stereo not given) | -4.05
17 | CC(C)N1CCC(NC(=O)c2cn(-c3ccc(F)cc3)nn2)C1 (stereo not given) | -3.78
18 | O=C(NCC(=O)N1CCCCC1)c1sccc1C1CC1 | -1.89
19 | CCn1ccnc1CNCc1ccc(C)cc1OC(C)(C)C | 25.5
20 | Cc1nccn1CCCN1CCCC(c2ccccc2)C1 (stereo not given) | -4.4
